Laboratory results as given in PubChem BioAssay (NCI).
Compounds without any hit were thinned out: in the full panel of roughly 79,000, 15% have a hit. Activity calls are given as the source filed them. No stated cut-off is given here; in the data, active means growth inhibition above about 70%; inactive means the rest.

Assays:
[1] = NCI Yeast Anticancer Drug Screen. Data for the wt1 strain (AID 149);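 further: 0% = growth of vehicle-treated wt1 cultures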; conditions: S. cerevisiae wt1 strain (SPY 50644) growth inhibition, active compounds read high
How it was run: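 Readout: yeast growth inhibition, normalised to vehicle controls, in the wt1 strain exposed to test compounds.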

[2] = NCI Yeast Anticancer Drug Screen. Data for the rad50EPP+ strain (AID 151);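 further: 0% = growth of vehicle-treated control cultures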; conditions: S. cerevisiae rad50 mutant strain, active compounds read high
How it was run: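 Compounds were applied to the rad50EPP+ yeast strain, which bears a defined DNA repair alteration, and growth inhibition was determined relative to vehicle-treated cultures.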

[3] = NCI Yeast Anticancer Drug Screen. Data for the mgt1 strain (AID 153); conditions: S. cerevisiae mgt1 mutant growth inhibition, active compounds read high
How it was run: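 Strain: mgt1 yeast, one of a set carrying defined DNA damage repair or cell cycle control alterations. Compound-treated growth compared with vehicle.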

[4] = NCI Yeast Anticancer Drug Screen. Data for the rad50 strain (AID 155);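 further: 0% = growth of vehicle-only cultures of the same strain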; conditions: S. cerevisiae rad50 strain growth inhibition, active compounds read high
How it was run: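 Compounds were tested on a yeast strain with an engineered DNA damage repair alteration; the reported value is growth inhibition normalised to vehicle treatment.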

[5] = NCI Yeast Anticancer Drug Screen. Data for the mec2-1 strain (AID 157); conditions: S. cerevisiae mec2-1 strain, active compounds read high
How it was run: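 Strain: mec2-1 (DNA repair/cell cycle alteration). Compound exposure, then growth measured; inhibition expressed relative to vehicle.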

[6] = NCI Yeast Anticancer Drug Screen. Data for the rad14 strain (AID 159);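 further: 0% = growth of vehicle-treated control cultures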; conditions: S. cerevisiae rad14 strain growth inhibition, active compounds read high
How it was run: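 Compound-treated yeast with a defined DNA-repair lesion; growth inhibition normalised to vehicle-treated cultures.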

[7] = NCI Yeast Anticancer Drug Screen. Data for the sgs1 mgt1 strain (AID 161);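 further: 0% = growth of cultures given vehicle only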; conditions: S. cerevisiae sgs1 mgt1 strain, active compounds read high
How it was run: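 Mutant yeast exposed to compound; growth scored against vehicle-only wells.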

[8] = NCI Yeast Anticancer Drug Screen. Data for the CLN2oe strain (AID 163);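 further: 0% = growth of vehicle-only control cultures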; conditions: S. cerevisiae CLN2oe strain, active compounds read high
How it was run: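 Growth of a genetically modified yeast strain is measured after compound exposure and compared with cultures given vehicle alone.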

[9] = NCI Yeast Anticancer Drug Screen. Data for the bub3 strain (AID 167); conditions: S. cerevisiae bub3 mutant strain, active compounds read high
How it was run: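 Growth of a checkpoint-deficient yeast mutant is measured after compound exposure. Values represent inhibition relative to vehicle.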

[10] = NCI Yeast Anticancer Drug Screen. Data for the wt2 strain (AID 169);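 further: 0% = growth of vehicle-treated yeast cultures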; conditions: S. cerevisiae wt2 strain growth inhibition, active compounds read high
How it was run: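 This strain belongs to a panel of yeast strains with defined genetic alterations in DNA damage repair or cell cycle control. Compounds are applied, and growth inhibition is measured against vehicle-treated cultures.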

[11] = NCI Yeast Anticancer Drug Screen. Data for the mlh1 strain (AID 171);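 further: 0% = growth of vehicle-treated control cultures of the same strain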; conditions: S. cerevisiae mlh1 strain growth inhibition, active compounds read high
How it was run: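 Growth of the mutant yeast strain after compound exposure, expressed as inhibition relative to vehicle-only controls.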

[12] = NCI Yeast Anticancer Drug Screen. Data for the sgs1 strain (AID 173);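 further: 0% = growth of vehicle-only control cultures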; conditions: S. cerevisiae sgs1 mutant, active compounds read high
How it was run: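 Growth of a yeast strain bearing a defined genetic alteration is measured after compound treatment. Inhibition is expressed relative to vehicle-only controls.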

[13] = NCI Yeast Anticancer Drug Screen. Data for the mlh1 rad18 strain (AID 175); conditions: S. cerevisiae mlh1 rad18 strain growth inhibition, active compounds read high
How it was run: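 Read-out is yeast growth inhibition, calculated against vehicle-only controls. The compound was applied to a strain engineered with DNA damage repair alterations.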

[14] = NCI Yeast Anticancer Drug Screen. Data for the rad18 strain (AID 177); conditions: S. cerevisiae rad18 mutant growth inhibition, active compounds read high
How it was run: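 Growth of the mutant yeast strain after compound exposure, normalised to vehicle-only cultures.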

[15] = at 5.0 µM (retest, dose inferred, filed as 0.5)
[16] = at 50.0 µM (retest, dose inferred, filed as 5.0)

Measured: growth inhibition

OC1C#CCSCC#C/C=C\1 (stereo not given)
inactive: [1]; at 1.2 µM 9% | [1]; at 3.7 µM 3% | [1]; at 11.0 µM 14% | [1]; at 33.0 µM 55% | [2]; at 1.2 µM -22% | [2]; at 3.7 µM 15% | [2]; at 11.0 µM 13% | [2]; at 33.0 µM 23% | [3]; at 1.2 µM 9% | [3]; at 3.7 µM 2% | [3]; at 11.0 µM 14% | [3]; at 33.0 µM 43% | [4]; at 1.2 µM -24% | [4]; at 3.7 µM -17% | [4]; [15] 53% | [4]; at 11.0 µM 34% | [4]; at 33.0 µM 65% | [5]; at 1.2 µM 1% | [5]; at 3.7 µM 18% | [5]; [15] 62% | [5]; at 11.0 µM 14% | [5]; at 33.0 µM 54% | [6]; at 1.2 µM 4% | [6]; at 3.7 µM 6% | [6]; at 11.0 µM 12% | [6]; at 33.0 µM 51% | [7]; [15] -4% | [8]; at 1.2 µM -22% | [8]; at 3.7 µM 3% | [8]; at 11.0 µM -15% | [8]; at 33.0 µM -3% | [9]; at 1.2 µM -8% | [9]; at 3.7 µM -16% | [9]; [15] 16% | [9]; at 11.0 µM 17% | [9]; at 33.0 µM -10% | [10]; at 1.2 µM -21% | [10]; at 3.7 µM -17% | [10]; at 11.0 µM 6% | [10]; at 33.0 µM -9% | [11]; at 1.2 µM -1% | [11]; at 3.7 µM 4% | [11]; at 11.0 µM 15% | [11]; at 33.0 µM 46% | [12]; at 1.2 µM 20% | [12]; at 3.7 µM 11% | [12]; at 11.0 µM 27% | [12]; at 33.0 µM 67% | [13]; [15] 62% | [14]; at 1.2 µM -27% | [14]; at 3.7 µM -21% | [14]; at 11.0 µM 4% | [14]; at 33.0 µM 49%
active: [1]; at 100.0 µM 97% | [2]; at 100.0 µM 86% | [3]; at 100.0 µM 95% | [4]; [16] 100% | [4]; at 50.0 µM 81.3% | [4]; at 100.0 µM 97% | [5]; [16] 100% | [5]; at 50.0 µM 78.4% | [5]; at 100.0 µM 97% | [6]; at 100.0 µM 98% | [7]; [16] 96% | [7]; at 50.0 µM 70.4% | [8]; at 100.0 µM 77% | [9]; [16] 97% | [9]; at 50.0 µM 84.2% | [9]; at 100.0 µM 96% | [10]; at 100.0 µM 95% | [11]; at 100.0 µM 96% | [12]; at 100.0 µM 97% | [13]; [16] 100% | [13]; at 50.0 µM 79.2% | [14]; at 100.0 µM 92%
